# An excerpt weighted towards active compounds, which were near 8.3% of everything screened.
# HCV inhibitor: inhibitors of hepatitis C virus infection | Potency, µM (titrated, usually from 41.8 µM), without a hit: at the highest dose activity change, negative = inhibition, actives largely listed as inhibitors | Huh7.5.1 HCVcc-Cre infection, luciferase reporter, 44 h | AID 651820 | 340,000 tested, 3.4% active; note: potency is the fitted concentration of half-maximal effect
#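 Luciferase read-out (15 sec integration) after a 15 min room-temperature substrate step quantifies HCVcc-Cre infection. Cells, 1,000 per well, had compound added 4 h post-plating, then virus at ~0.5 moi, and were cultured 44 h.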
# FMDV antiviral: foot and mouth disease virus antiviral activity; FMDV antiviral cell-based qHTS; Potency, µM (series often up to 57.9 µM), inactives show top-dose activity change, negative = inhibition, most hits filed as inhibitors; 410,000 tested, 1.2% active; AID 1159524; calls by dose curve; tested in HEK293T cells; note: read-out not given here; potency is the fitted concentration of half-maximal effect; nearly all actives have a fitted effect of over 45% in size
# Marburg entry inh: Marburg virus entry inhibition. Marburg virus pseudotyped entry inhibition, cell reporter. Potency, µM (top dose mostly 37.8 µM), for the others: at the top dose activity change, negative = inhibition, usual class: inhibitors. 300,000 tested, 1.8% active; calls by dose curve; tested in HEK293 cells; note: potency is the fitted concentration of half-maximal effect
# Giardia FBPA inh: blocks Giardia fructose-bisphosphate aldolase activity; A8B2U2; purified Giardia FBPA; Potency, µM (series often up to 59.6 µM), without a hit: top-dose activity, negative = inhibition, hits mostly inhibitors; 290,000 tested, 0.71% active; AID 2451; note: potency is the fitted concentration of half-maximal effect; nearly all actives have a fitted effect of over 55% in size
# Target sequence (A8B2U2 whole entry, looked up): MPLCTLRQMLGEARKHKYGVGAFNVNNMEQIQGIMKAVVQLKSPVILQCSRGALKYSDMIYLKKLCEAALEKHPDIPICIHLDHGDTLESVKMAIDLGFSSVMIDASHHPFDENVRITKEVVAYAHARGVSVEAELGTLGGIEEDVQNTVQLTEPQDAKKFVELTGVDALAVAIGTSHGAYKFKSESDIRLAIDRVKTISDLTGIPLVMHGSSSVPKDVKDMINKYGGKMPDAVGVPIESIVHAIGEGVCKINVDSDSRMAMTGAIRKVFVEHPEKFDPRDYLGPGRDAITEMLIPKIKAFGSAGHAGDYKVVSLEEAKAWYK
#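 Giardia FBPA (40 nM reagent) was preincubated 10 min at RT with compound (up to 57.5 uM final), then substrate plus GAPDH/TPI/NAD/arsenate coupling system with diaphorase/resazurin was added; resorufin fluorescence (525/598 nm) was read after 20 min.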
# HCMV antiviral: blocks human cytomegalovirus replication; HFF cells, HCMV-luciferase reporter, 72 h; stronger effect = lower value; activity change, negative = inhibition, % at 57.5 µM; 410,000 tested, 4.5% active; AID 1259415; in the data active = activity change below about -60%; inconclusive = no clear call, values can overlap the other calls; inactive = above about -39%
#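 Compounds were evaluated in HFFs infected with an HCMV luciferase reporter virus (MOI 1 PFU/cell). Luciferase in lysates collected 72 h post infection served as the replication measure.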
# Lassa entry inh: Lassa virus entry inhibition; Lassa virus pseudotype entry inhibition, cell reporter; Potency, µM (series often up to 37.9 µM), inactives show at the top dose activity change, negative = inhibition, usual class: inhibitors; 300,000 tested, 1.2% active; calls by dose curve; tested in HEK293 cells; note: potency is the fitted concentration of half-maximal effect; nearly all actives have a fitted effect of over 50% in size
# The depositor's hits bear a star; ? = inconclusive; nt = no result shown; [ ] = dose if it differs, or a comment. Unless noted, calls come from the whole dose curve; as a rule, active = well fitted curve in the direction sought with a large enough effect; inconclusive = small, poorly fitted or top-dose-only effect, or another doubt; inactive = no such curve, though single readings can be large; an effect the other way counts as inactive or inconclusive. % is set by controls: 0 for no effect and ±100 for the full control effect.
SMILES,HCV inhibitor,FMDV antiviral,Marburg entry inh,Giardia FBPA inh,HCMV antiviral,Lassa entry inh
Cn1c(NC(=O)c2cccc(Cn3cc(Cl)cn3)c2)nc2ccccc21,-21.0%,18.7%,-6.9%,15.5%,28.7,?
N/C(=N\OC(=O)c1ccc(Cl)cc1Cl)c1ccncc1,7.8%,62.4%,nt,2.7%,50.2,nt
Clc1ccccc1-c1nnc(SCc2nc(-c3ccccc3)no2)n1-c1ccccc1,nt,25.1µM*,?,nt,?,?
Cc1cc(Oc2nc3ccccn3c(=O)c2/C=C(\C#N)C(=O)NC2CCS(=O)(=O)C2)ccc1Cl (centres undefined),?,?,?,1.4%,-65.8*,?
NNc1nc2c(-c3cccc(C(F)(F)F)c3)nnn2c2ccccc12,14.1µM*,18.5%,?,-27.9%,43.8,?
Cc1cc(C)n(-c2nc(NCCO)c3c4c(sc3n2)CCCC4)n1,7.08µM*,-8.5%,?,1.0%,-28.5,?
Cc1cc(O)cc(O)c1C(=O)OC1(C)C(=O)C=C2C=C(/C=C/CO)OC=C2C1=O (centres undefined),nt,nt,?,-13.1%,nt,nt
C/C(=N\Nc1cc(N2CCOCC2)ncn1)c1ccccc1,-13.1%,42.6%,nt,12.0%,-11.5,nt
Cc1ccc(NC(=O)C(Nc2ccccc2)c2ccccc2)cc1 (centres undefined),8.2%,-7.2%,-23.1%,1.0%,-22.4,2.4%
CC1(C)Cc2c(sc(NC(=O)COc3ccccc3)c2C#N)C(C)(C)N1,12.6µM*,-8.6%,0.7%,2.1%,13.7,-9.0%
Cc1cc(Cl)ccc1OCC(=O)NCc1ccncc1,9.1%,nt,-15.4%,nt,29.3,17.5%
Cc1ccc(NC(=O)C2(C)CCN2C(=O)Cc2ccc(-c3ccccc3)cc2)cc1 (centres undefined),nt,?,nt,nt,-62.6*,nt
N=c1n(Cc2ccccc2Cl)c2ccccc2n1CC(O)c1ccco1 (centres undefined),-9.5%,-10.7%,16.4%,5.2%,-12.9,?
COc1cccc(Cn2c(=O)c(-c3cccs3)nc3cnc(N(C)C)nc32)c1,nt,-1.8%,nt,3.4%,nt,nt
CSc1nc(NCCCN(C)C)c2c3c(sc2n1)CN(C)CC3,nt,nt,nt,-6.6%,-9.6,nt
Cn1cc(S(=O)(=O)c2cccc(Cl)c2)c(=O)c2cc(F)c(N3CCCCC3)cc21,nt,0.9%,nt,nt,-61.5*,-2.3%[46.1 µM]
Cc1nc(NCc2ccccc2)c2nc(-c3ccccc3)n(CCN3CCOCC3)c2n1,nt,nt,nt,-2.1%,nt,nt
O=C(OCc1ccccc1Cl)c1ccc(-c2nnn(Cc3ccccc3)n2)cc1,nt,4.5%,-0.9%[46.1 µM],nt,-13.0,1.4%[46.1 µM]
CCN1CCN(CCCNC(=O)c2ccc3c(c2)NC(=O)c2ccccc2S3)CC1,10µM*,-24.4%,-8.2%,2.9%,-2.9,nt
COc1ccc(CNC(=O)c2cc3ccccn3n2)c(OC)c1,nt,28.8%,nt,nt,20.9,-2.4%[46.1 µM]
CCOc1ccc(OCC(=O)Nc2nccs2)cc1,-1.7%,8.91µM*,?,-0.4%,nt,?
Cc1ccc(C(=O)Nc2ncc3c(Cl)cccc3n2)cc1,-25.0%,10µM*,?,-9.2%,-89.9*,?
Cc1cccc(C(=O)N2CCC(=O)N(C(COCc3ccccc3)Cc3ccccc3)CC2)c1 (centres undefined),-20.3%,0.0%,1.3%,-2.9%,-19.6,5.8µM*
CN(CC(=O)Nc1cccc(F)c1)C(=O)c1ccncc1,17.4%,-11.7%,16.4%[46.1 µM],7.9%,32.3,?
CCN(C(=O)Cn1ncc2c1-c1cc(C)ccc1OC2)c1cc(Cl)ccc1OC,nt,-23.1%,?,nt,-26.6,nt
Cc1nn(Cc2ccccc2)c2c1C(c1cccc(Cl)c1)C(C#N)=C(N)O2 (centres undefined),?,?,?,-23.5%,-60.2*,-25.5%
CC(=O)Nc1ccc(NC(=O)C2CCCN(C(=O)c3ccc(Cl)cc3)C2)cc1 (centres undefined),21.2%,-14.5%,-10.3%[46.1 µM],-0.7%,-11.5,nt
CN(C)C(=O)C(CCN1CCC(O)(c2ccc(Cl)cc2)CC1)(c1ccccc1)c1ccccc1,?,-18.1%,4.11µM*,1.1%,-25.0,4.11µM*
CCc1cccc(CC)c1NC(=S)NC(C)c1ccccc1 (centres undefined),?,7.7%,-27.0%,-1.1%,-72.1*,-21.9%
